Compounds without any hit were thinned out: in the full panel of roughly 79,000, 15% have a hit. Values without a mark were called inactive. Rule as the data show it: active = growth inhibition above about 70%; inactive = the rest.
Assay: NCI Yeast Anticancer Drug Screen. Data for the rad50 strain (AID 155);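 also: 0% = growth of vehicle-only cultures of the same strain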
Conditions: S. cerevisiae rad50 strain growth inhibition; at 50.0 µM; active compounds read high
Summary of the method: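 Growth of the mutant yeast was measured after compound exposure and referenced to vehicle-treated cultures.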

Q: With `COc1ccc(CCNC(=O)CC(C)=O)cc1` as the molecule, how does the growth inhibition read?
A: -49.2%

Q: For `CO/C(Cc1cc(O)cc(O)c1)=N\N`, which growth inhibition is on record?
A: -0.45%

Q: With `CCCNc1nc(Cl)nc2c1cnn2C` as the molecule, how does the growth inhibition read?
A: 7.6%

Q: For `NNC(=O)CCC(=O)NC1C2CC3CC(C2)CC1C3` (configuration not stated), which growth inhibition is on record?
A: -23.6%

Q: With `COC(=O)CCSSCCC(=O)OC` as the molecule, how does the growth inhibition read?
A: 2.15%

Q: Which growth inhibition does the source give for `CC1=C(O)c2ccccc2C(=O)C1=O` here?
A: 25.4%

Q: For `Cc1cc2nc(CC(O)c3nc4cc(C)c(C)cc4[nH]3)[nH]c2cc1C` (configuration not stated), which growth inhibition is on record?
A: 6.9%

Q: For `C=Cc1c(C)c2cc3[nH]c(cc4nc(cc5nc(cc1[nH]2)C(C)=C5CCC(=O)OC)C(CCC(=O)OC)=C4C)c(C)c3C=C`, which growth inhibition is on record?
A: 8.1%

Q: For `C=NNC(=O)c1ccncc1`, which growth inhibition is on record?
A: -10.4%

Q: Which growth inhibition does the source give for `Nc1nc2cc(COc3ccc(C(=O)O)cc3)ccc2nc1-c1ccccc1` here?
A: -28.6%

Q: Which growth inhibition does the source give for `CC(=O)NC1C(=O)N(c2ccccc2)N=C1C` (configuration not stated) here?
A: 15.6%

Q: With `O=[N+]([O-])c1c(F)cc(F)cc1F` as the molecule, how does the growth inhibition read?
A: -11%

Q: For `O=C1c2ccccc2-c2nnc(-c3ccc(Cl)cc3)cc21`, which growth inhibition is on record?
A: -29.1%

Q: Which growth inhibition does the source give for `CN(C)S(=O)(=O)C1(c2ccccc2)CCCC1` here?
A: 15.1%

Q: Which growth inhibition does the source give for `Clc1ccc2c(NCCCCN=Cc3ccccc3)ccnc2c1` here?
A: -9.55%

Q: Which growth inhibition does the source give for `Cc1nnc(-c2cn(C3OC(CO)C(O)C3O)c3ncnc(N)c23)nc1C` (configuration not stated) here?
A: 6.2%

Q: With `O=C(O)Cc1ccc(OCCCCCOc2ccc(CC(=O)O)cc2)cc1` as the molecule, how does the growth inhibition read?
A: 6.05%

Q: For `CC(C)NCC(=O)CCCBr`, which growth inhibition is on record?
A: -5.15%

Q: For `Nc1ccc(C(=O)O)c([N+](=O)[O-])c1`, which growth inhibition is on record?
A: 0.7%

Q: Which growth inhibition does the source give for `Cc1ccccc1CN` here?
A: 28.9%

Q: For `CCNC(=O)CCP(=O)(CCC(=O)NCC)CCC(=O)NCC`, which growth inhibition is on record?
A: 7.25%

Q: Which growth inhibition does the source give for `C1=COC(C=Nc2ccccc2)CC1` (configuration not stated) here?
A: -12.3%

Assay: NCI Yeast Anticancer Drug Screen. Data for the mec2-1 strain (AID 157)
Conditions: S. cerevisiae mec2-1 strain, at 50.0 µM, active compounds read high
Summary of the method: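 Each compound was tested on mec2-1 yeast, a strain altered in DNA damage repair or cell cycle control. Growth inhibition is reported relative to vehicle.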

Q: For `Nc1ccc2ccccc2c1S(=O)(=O)O`, which growth inhibition is on record?
A: -6.4%

Q: Which growth inhibition does the source give for `CCSCC1OC(n2cnc3c(=S)nc(N)[nH]c32)C(O)C1O` (configuration not stated) here?
A: 10.1%

Q: Which growth inhibition does the source give for `Cc1cc(Cc2cc(C)c(O)c(CN(C)C)c2)cc(CN(C)C)c1O` here?
A: -7.7%

Q: For `Cc1cccc(N=Cc2ccc(N(CCC#N)S(=O)(=O)c3ccccc3)cc2C)c1`, which growth inhibition is on record?
A: -16.6%

Q: With `CCOC(=O)C(CNCc1ccccc1)(c1ccccc1)c1ccccc1` as the molecule, how does the growth inhibition read?
A: -4.85%

Q: Which growth inhibition does the source give for `N#CC(NC(=O)NCCCl)c1ccccc1` (configuration not stated) here?
A: -12.2%

Q: With `C#CCCOC(=O)c1ccccc1OC(C)=O` as the molecule, how does the growth inhibition read?
A: -9.55%

Q: Which growth inhibition does the source give for `CCOCCC(=O)OCCC(C)OC` (configuration not stated) here?
A: 11%

Q: With `CC(C)C1CCC(C)(C(N)=O)C1` (configuration not stated) as the molecule, how does the growth inhibition read?
A: 2.65%

Q: With `CC(=O)C1CCC2C3CCC4CC5(CCC4(C)C3C(=O)CC12C)NC(C(=O)O)CS5` (configuration not stated) as the molecule, how does the growth inhibition read?
A: 3.4%

Q: For `COC(=O)NS(=O)(=O)C1=Cc2cccc3cccc1c23`, which growth inhibition is on record?
A: 4.95%

Q: For `CC(C)C1=C(Cc2ccccc2)C(=O)O/C1=C\c1ccc(O)c(Cl)c1`, which growth inhibition is on record?
A: -22.9%

Q: With `COc1cccc(-n2cnc3c(SC)ncnc32)c1` as the molecule, how does the growth inhibition read?
A: 3.9%

Q: For `Cc1ccc(S(=O)(=O)OI(O)CC(F)(F)F)cc1`, which growth inhibition is on record?
A: 15.5%

Q: With `O=C1CCCS(=O)(=O)CCC1` as the molecule, how does the growth inhibition read?
A: 11.5%

Q: Which growth inhibition does the source give for `CC(=O)Nc1ccc(/C=C/c2csnn2)cc1` here?
A: 7.7%

Q: Which growth inhibition does the source give for `COc1cccc2c1C(CO)N1C(C#N)C3CC(C(=O)O)C(C1C2)N3C` (configuration not stated) here?
A: -5.9%

Q: For `O=C(O)c1ccc(CSc2ccccc2C(=O)O)cc1`, which growth inhibition is on record?
A: -16.6%

Q: For `COc1ccc(CCNC(=O)CC(C)=O)cc1`, which growth inhibition is on record?
A: -40.5%

Q: For `CO/C(Cc1cc(O)cc(O)c1)=N\N`, which growth inhibition is on record?
A: 6.3%

Q: For `CCCNc1nc(Cl)nc2c1cnn2C`, which growth inhibition is on record?
A: -8.4%

Q: Which growth inhibition does the source give for `NNC(=O)CCC(=O)NC1C2CC3CC(C2)CC1C3` (configuration not stated) here?
A: -15.4%

Q: With `COC(=O)CCSSCCC(=O)OC` as the molecule, how does the growth inhibition read?
A: -13.1%

Q: Which growth inhibition does the source give for `CC1=C(O)c2ccccc2C(=O)C1=O` here?
A: 16.8%

Q: Which growth inhibition does the source give for `Cc1cc2nc(CC(O)c3nc4cc(C)c(C)cc4[nH]3)[nH]c2cc1C` (configuration not stated) here?
A: -12.9%

Q: For `C=Cc1c(C)c2cc3[nH]c(cc4nc(cc5nc(cc1[nH]2)C(C)=C5CCC(=O)OC)C(CCC(=O)OC)=C4C)c(C)c3C=C`, which growth inhibition is on record?
A: 6.45%

Q: With `C=NNC(=O)c1ccncc1` as the molecule, how does the growth inhibition read?
A: -6.1%

Q: With `Nc1nc2cc(COc3ccc(C(=O)O)cc3)ccc2nc1-c1ccccc1` as the molecule, how does the growth inhibition read?
A: -17.9%

Q: Which growth inhibition does the source give for `CC(=O)NC1C(=O)N(c2ccccc2)N=C1C` (configuration not stated) here?
A: -6.05%

Q: Which growth inhibition does the source give for `O=[N+]([O-])c1c(F)cc(F)cc1F` here?
A: 5.75%

Q: For `O=C1c2ccccc2-c2nnc(-c3ccc(Cl)cc3)cc21`, which growth inhibition is on record?
A: -14.2%

Q: With `CN(C)S(=O)(=O)C1(c2ccccc2)CCCC1` as the molecule, how does the growth inhibition read?
A: 9.85%

Q: With `Clc1ccc2c(NCCCCN=Cc3ccccc3)ccnc2c1` as the molecule, how does the growth inhibition read?
A: -27.2%

Q: Which growth inhibition does the source give for `Cc1nnc(-c2cn(C3OC(CO)C(O)C3O)c3ncnc(N)c23)nc1C` (configuration not stated) here?
A: 15.9%

Q: For `O=C(O)Cc1ccc(OCCCCCOc2ccc(CC(=O)O)cc2)cc1`, which growth inhibition is on record?
A: 0.25%

Q: Which growth inhibition does the source give for `CC(C)NCC(=O)CCCBr` here?
A: 0.85%

Q: For `Nc1ccc(C(=O)O)c([N+](=O)[O-])c1`, which growth inhibition is on record?
A: -2.45%

Q: Which growth inhibition does the source give for `Cc1ccccc1CN` here?
A: 3.05%

Q: For `CCNC(=O)CCP(=O)(CCC(=O)NCC)CCC(=O)NCC`, which growth inhibition is on record?
A: -3.05%

Q: For `C1=COC(C=Nc2ccccc2)CC1` (configuration not stated), which growth inhibition is on record?
A: 13.8%

From PubChem BioAssay (NCI)
